# Measurements reported in PubChem BioAssay (Tox21).
# Records with an inconclusive call do not appear. A number with no mark means an inactive call. Calls come from the whole dose curve; as a rule, active = well fitted inhibition curve with a large enough effect in the signal ratio in the repeat runs (not every such curve was filed as active); inconclusive = weak or mixed curves, or effect the other way; inactive = no such curve, though single readings can be large or run the other way; the % refers to the signal ratio.
# Biological target: Vitamin D3 receptor (Homo sapiens) (UniProt P11473)
# Sequence (P11473 whole entry, looked up): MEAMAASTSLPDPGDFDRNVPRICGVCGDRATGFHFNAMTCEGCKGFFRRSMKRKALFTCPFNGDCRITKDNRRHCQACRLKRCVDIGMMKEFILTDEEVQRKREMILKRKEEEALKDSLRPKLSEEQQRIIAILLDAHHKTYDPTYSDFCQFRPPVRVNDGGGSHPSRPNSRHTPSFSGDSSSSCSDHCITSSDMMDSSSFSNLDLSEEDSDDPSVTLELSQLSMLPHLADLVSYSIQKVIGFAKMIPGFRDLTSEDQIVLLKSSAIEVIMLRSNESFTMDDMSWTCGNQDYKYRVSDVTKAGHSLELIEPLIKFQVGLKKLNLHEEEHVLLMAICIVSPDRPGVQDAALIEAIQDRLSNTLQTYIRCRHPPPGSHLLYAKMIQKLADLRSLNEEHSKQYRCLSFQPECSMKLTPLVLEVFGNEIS
# Test: qHTS assay to identify small molecule antagonists of the vitamin D receptor (VDR) signaling pathway (AID 743223)
# Conditions: VDR-UAS-bla HEK293T, beta-lactamase FRET ratio, 16 h; series mostly up to 61 µM; activity change, negative = inhibition: at the top concentration
# Procedure, shortened: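 Cells carrying a VDR-driven beta-lactamase reporter (VDR-bla) were co-treated with compound and 3 nM final 1alpha,25-dihydroxyvitamin D3 for 16 h at 37C; reporter activity was measured as FRET substrate fluorescence after 2 h at room temperature.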
# % is set by controls: 0 for no effect and ±100 for the full control effect.
row,SMILES,"activity change, negative = inhibition"
1,C=C[C@@H](C)CCC=C(C)C,7.26%
2,CCC(=O)c1ccc(O)cc1,1.91%
3,CN[C@@H]1[C@@H](O)[C@@H](O[C@@H]2[C@H](O)[C@H](O[C@H]3OC(CN)=CC[C@H]3N)[C@@H](N)C[C@H]2N)OCC1(C)O (stereo partly drawn),4.94%
4,Cc1cc(O)c2c(c1)C(=O)c1cccc(O)c1C2=O,14.9%
5,OCCCCCCCl,2.14% [at 78.8 µM]
6,C[C@H](CCC(=O)NCC(=O)O)[C@H]1CC[C@H]2[C@@H]3[C@H](O)C[C@@H]4C[C@H](O)CC[C@]4(C)[C@H]3C[C@H](O)[C@]12C,-0.0017%
7,O=C1NC2NC(=O)NC2N1 (stereo not drawn),6.6%
8,CCOC(=O)CCc1ccccc1,6.6%
9,Cc1cccc(Nc2ccncc2S(=O)(=O)NC(=O)NC(C)C)c1,27.6%
10,CC1=CC[C@H](CC=O)C1(C)C,4.63%
11,NS(=O)(=O)c1cc2c(cc1Cl)NC(CC1CCCC1)NS2(=O)=O (stereo not drawn),0.0297%
12,COc1cccc2sc(N)nc12,3.58% [at 78.8 µM]
13,CN(C)CCCNCCC#N,5.97%
14,C=CCOC(=O)c1ccc(C(=O)OCC=C)c(C(=O)OCC=C)c1,-4.08%
15,Nc1ccc(/C=C/c2ccc(N)cc2S(=O)(=O)O)c(S(=O)(=O)O)c1,0.787% [at 0.628 µM]
16,CC(Cl)COP(=O)(OCC(C)Cl)OCC(C)Cl (stereo not drawn),-0.199%
17,Cc1ncc([N+](=O)[O-])n1CC(O)CCl (stereo not drawn),11%
18,COCCOCCOCCOC,-5.86%
19,CCCCC/C=C/CC(=O)OC,0.508%
20,NC(=O)NC(=O)Cc1ccccc1,3.85%
21,CCOC(=O)CC(CC(=O)OCC)(OC(C)=O)C(=O)OCC,9.68%
22,CCC1COC(=O)O1 (stereo not drawn),-13.9%
23,CCS(=O)(=O)CCn1c([N+](=O)[O-])cnc1C,3.11%
